About 83,000 compounds went through this panel and 20% of them were active in at least one assay; those are over-represented in the sample as a whole.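 In brief: 96-well plates, 48 h treatment, single concentration, percent growth endpoint.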 Values without a mark were called inactive. Calls of active or inactive are those of the source. Rule for the calls: active = growth percent below 10; inactive = the rest.
How the values were obtained:
Experiment in all cases: NCI-60 one-dose screen, 48 h (100 = growth as untreated, 0 = no growth, -100 = all killed)
BT-549 breast = conditions: 10 µM unless noted
MDA-MB-435 melanoma = conditions: 10 µM unless noted
SW-620 colon = conditions: 10 µM unless noted
MCF7 breast = conditions: 10 µM
HCT-116 colon = conditions: 10 µM unless noted
HCC-2998 colon = conditions: 10 µM unless noted
KM12 colon = conditions: 10 µM unless noted

Structure (SMILES)	growth (BT-549 breast)	growth (MDA-MB-435 melanoma)	growth (SW-620 colon)	growth (MCF7 breast)	growth (HCT-116 colon)	growth (HCC-2998 colon)	growth (KM12 colon)
N#Cc1c(N)nc2c(c1N)C(c1ccc(F)cc1)c1ccc(N)cc1O2 (stereo not drawn)	93.8%	107%	108%	98.9%	101%	112%	91.2%
CC(=O)c1ccc(NC(=O)Nc2ccc(S(=O)(=O)Nc3ccc(Cl)nn3)cc2)cc1	107%	107%	104%	99.1%	105%	107%	103%
O=C(/C=C/c1ccccn1)c1ccc(OCc2nnc(-c3ccc(Cl)cc3)o2)cc1	16.5%	-66.2% (active)	-43.6% (active)	-28.3% (active)	-71.6% (active)	28%	-69.9% (active)
COc1cc(/C=C2\CN(S(=O)(=O)c3ccccc3)C/C(=C\c3cc(CN4CCCC4)c(O)c(OC)c3)C2=O)cc(CN2CCCC2)c1O	33.5%	-37.1% (active)	4.93% (active)	5.38% (active)	-81.1% (active)	-87.9% (active)	-56.3% (active)
Cc1cc2c(c(C)c1Cl)C(=O)/C(=C/c1cccc([N+](=O)[O-])c1)O2	106%	99.5%	104%	66%	103%	102%	103%
CN(C)CCCNCc1ccc(-c2ccc(F)c(Cl)c2)o1	76.6%	-41.6% (active)	-45% (active)	-33% (active)	12.3%	-90.2% (active)	-19.9% (active)
CC1=C(CC(=O)c2cccc([N+](=O)[O-])c2)C(=O)c2ccccc2C1=O	2.6% (active)	-56.1% (active)	-41.2% (active)	7.59% (active)	9.03% (active)	96.9%	7.77% (active)
CCCCc1ccc(NS(=O)(=O)c2cc3c4c(c2)CCN4C(=O)CC3)cc1	0.335% (active)	29.6%	25.3%	16.2%	13.4%	19%	21%
CC1=NCC2NC(=O)NC(C)=C12 (stereo not drawn)	96.4%	98.4%	99.9%	111%	101%	113%	104%
O=C(/C=C/c1ccccc1)c1ccc(Nc2nc(NCCO)nc(Nc3ccc(Cl)cc3)n2)cc1	84.4%	77.2%	18.7%	9.88% (active)	27.5%	62.5%	28.2%
C=C1C(=O)O[C@H]2[C@H]1CC/C(COC(=O)/C=C\C(=O)O)=C\CC[C@@]1(C)O[C@@H]21	103%	107%	105%	94.3%	109%	104%	106%
Cc1cc(OC(=O)c2ccc([N+](=O)[O-])cc2)nc2[nH]c(=O)sc12	111%	108%	104%	90.2%	105%	104%	102%
CC[C@H](C)[C@@H](C(=O)OC)n1cc(CNC(=O)[C@@H](Cc2ccccc2)NC(=O)OCc2ccccc2)nn1	106%	99.9%	102%	97%	102%	104%	103%
C=C[C@@H]1CCC/C=C/[C@@H]2C[C@H](O)C[C@H]2[C@H](O)/C=C/C(=O)O1	40.6%	12.9%	-15.9% (active)	-14.8% (active)	-0.456% (active)	-23.3% (active)	-36.3% (active)
Cc1cc(Br)c(N)c(Br)c1	94.9%	97.4%	101%	92.3%	82.8%	90.6%	104%
Cc1ccc2c(n1)C(=O)C(Oc1ccc(Br)cc1)=CC2=O	86.5%	101%	94%	85.6%	87.3%	101%	102%
CCCc1c(C)c2sc(=O)[nH]c2[nH]c1=O	110%	112%	102%	97.6%	106%	106%	105%
O=C(CSc1ccc2nnc(-c3cccc(F)c3)n2n1)Nc1ccc2c(c1)OCO2	88.3%	89.5%	92.8%	36.4%	62.1%	109%	73.5%
NC(CCc1nc2ccccc2c(=O)[nH]1)C(=O)O (stereo not drawn)	97%	100%	102%	105%	105%	107%	112%

Reference: PubChem BioAssay (NCI)
